CHX counter: counter-screen for Shiga toxin inhibitors: cycloheximide protein synthesis inhibition. max response, %. actives 12% (n = 300,000). cell reporter, cycloheximide protein synthesis inhibition counterscreen; in the data active = max response mostly above about 13%, no sharp cut-off; inactive = mostly below about 14%; note: read at 38.3 µM for the half of the compounds with a filed dose; 0% is about no effect
NS1 inh: blocks influenza NS1 protein function; Potency, µM (top dose mostly 46.1 µM), for inactives: top-dose activity, positive = more growth; actives 0.4% (n = 270,000); AID 2326; note: potency is the fitted concentration of half-maximal effect; actives are rising curves; nearly all actives have a fitted effect of over 50% in size
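In this qHTS, NS1 from influenza A is expressed in budding yeast, where it slows growth. Cells are switched from glucose to 2% galactose medium (pH 6.0, -URA), treated with compound, and growth recovery is read at OD600.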
Pf growth 96h: P. falciparum growth inhibition at 96 hour, primary screen for plastid delayed-death inhibitors; AID 504834; Potency, µM (titrated, usually from 28.7 µM), for the others: top-dose activity change, negative = inhibition, most hits filed as inhibitors; actives 6.9% (n = 320,000); P. falciparum luciferase reporter growth, 96 h; active = well fitted inhibition curve with a large enough effect; inconclusive = small, poorly fitted or top-dose-only effect, or another doubt; inactive = no such curve, though single readings can be large or run the other way; note: potency is the fitted concentration of half-maximal effect; % is set by controls: 0 for no effect and ±100 for the full control effect
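Readout is luminescence from an integrated firefly luciferase in P. falciparum. Red cells, 2% hematocrit and 0.05% parasitemia final, were cultured with compound through two parasite generations (96 hours) at 37 C, 5% CO2.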
Shiga toxin inh: inhibitors of Shiga toxin in Vero cells | inhibition, % at 38.7 µM | Vero cells, Shiga toxin protein synthesis inhibition reporter | actives 9.2% (n = 290,000) | AID 2315; in the data active = inhibition mostly above about 28%, no sharp cut-off; inactive = mostly below about 43%; note: 0% is about no effect
SARS PLpro yeast: blocks SARS-CoV papain-like protease in a yeast assay; Potency, µM (top dose mostly 32.9 µM), for inactives: at the top dose activity, positive = growth rescue, usual class: activators; actives 0.19% (n = 330,000); S. cerevisiae expressing SARS-CoV PLpro, growth rescue; note: potency is the fitted concentration of half-maximal effect; 0% is about no effect; nearly all actives have a fitted effect of over 55% in size
Pf growth 48h: P. falciparum growth inhibition at 48 hours (one generation). P. falciparum luciferase growth in erythrocytes, 48 h. Potency, µM (series often up to 28.7 µM), inactives show at the highest dose activity change, negative = inhibition, usual class: inhibitors. actives 5.9% (n = 310,000). AID 504832; active = well fitted inhibition curve with a large enough effect; inconclusive = small, poorly fitted or top-dose-only effect, or another doubt; inactive = no such curve, though single readings can be large or run the other way; note: potency is the fitted concentration of half-maximal effect; % is set by controls: 0 for no effect and ±100 for the full control effect
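Erythrocytes infected with P. falciparum carrying an integrated firefly luciferase reporter (2% hematocrit, 0.1% parasitemia final) were exposed to compounds in RPMI 1640 with 0.5% Albumax at 37 C, 5% CO2. Growth inhibition was scored as reduced luminescence.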
* = called active by the depositor; i = inactive; u = inconclusive; x = no result given; [ ] = dose if it differs, or a comment. Most compounds without a hit are left out; they make up all but 21% or so of the library. Unless noted, calls come from the whole dose curve.

SMILES | CHX counter | NS1 inh | Pf growth 96h | Shiga toxin inh | SARS PLpro yeast | Pf growth 48h
Cn1c(CNc2ccccc2O)nc2ccccc21 | 23* | -86% | 9.3µM* | 76* | -23% | x
COc1ccc(N(CC(=O)NCc2ccncc2)S(=O)(=O)c2ccc(C)c([N+](=O)[O-])c2)cc1 | -1 | -6% | -1% | -7 | 1% | 1.9µM*
CCN(CC)S(=O)(=O)c1cccc(-c2nnc(SCCOc3ccccc3)o2)c1 | -2 | -18% | -45% | 28 | -12% | x
O=C(Nc1nnc(-c2ccccc2)o1)C1CCCCC1 | -3 | -1% | u | 12 | 5% | -22%
Cn1c(SC2=CS(=O)(=O)c3ccccc32)nc2ccccc21 | 15 | -6% | 5%[5.75 µM] | 37 | -4% | 5.2µM*
CCCOc1ccc(-c2csc3nc[nH]c(=O)c23)cc1 | 41* | -35% | 42% | 47* | 2% | 105%
CCOc1ccc(C(=O)Nc2cccc3cccnc23)cc1 | 6 | -18% | 0% | 10 | -2% | 4%
COc1ccc(NC(=O)c2cc(Br)c(Br)s2)cn1 | 24* | x | 20% | 91* | -26% | -13%
Cc1ccc(C(=O)COC(=O)CN2C(=O)C3C4C=CC(C4)C3C2=O)cc1C (stereo not given) | -2 | 1% | 35% | 15 | -5% | 62%
CCOC(=O)c1c(NC(=O)CC)sc(C(=O)NC2CCCC2)c1C | -3 | 14% | -26% | 16 | -6% | 5%
Cc1ccc(NC(=O)c2ccoc2C)cc1C | 40* | -13% | 30% | 107* | -67% | 109%
CC(C)CC(=O)Nc1ccc(-c2nnn(CC(=O)NCc3ccco3)n2)cc1 | 29* | 7% | 152% | 86* | 2% | 32%
COC(=O)c1ccc(NC(=O)COC(=O)c2nc3nccc(C)n3n2)cc1 | 8 | x | u | -6 | -1% | 9%
CC1Sc2ccc(S(=O)(=O)N3CCC(C(=O)N4CCN(C)CC4)CC3)cc2NC1=O (stereo not given) | -2 | -3% | u | 11 | 1% | u
COC(=O)c1[nH]c2ccc(Br)cc2c1NC(=O)C(C)N1CCN(C2CCCCC2)CC1 (stereo not given) | -6 | -14% | 2.1µM* | 13 | 8% | u
O=C(Nc1c2c(nn1-c1ccc(F)cc1)CS(=O)C2)c1ccc(Br)o1 (stereo not given) | 3 | 21% | u | -9 | 0% | u
CCN(CC(=O)Nc1c(F)cccc1F)C(=O)CSCC(=O)Nc1cccc(C)c1 | x | x | 9% | x | -1% | 1%
COc1cc(NC(=O)C2Cc3ccccc3CN2S(C)(=O)=O)cc(OC)c1 (stereo not given) | 2 | 7% | 1.9µM* | -4 | -1% | 0%
Cc1nc2sc3c(c2c(=O)o1)CC(C)(C)OC3 | -1 | -5% | 15µM* | -14 | 28% | -3%
CCCC(C(=O)NC(C)(C)C)N(Cc1ccc(F)cc1)C(=O)c1snc(C(N)=O)c1N (stereo not given) | 1 | 11% | -7% | x | -7% | u
O=C1S/C(=C\c2ccc(N3CCOCC3)o2)C(=O)N1c1ccccc1 | 31* | x | 55% | 153* | -2% | -16%
O=C(CSc1nc2ccccc2[nH]1)NCc1ccccc1 | 36* | 13% | u | 68* | 8% | 28%
O=C(CSc1nc2ccccc2[nH]1)N1CCCCC1 | 47* | 3% | 5% | 63* | 0% | 118%
Cc1ccccc1N1C(=O)C(Oc2ccc(Cl)cc2)C1CNC(C)(C)C (stereo not given) | -1 | -20% | 47% | -15 | -5% | 12µM*
CN(C)c1nc(N2CCN(c3ccccc3)CC2)c(C#N)c(=O)o1 | 2 | 1% | 5% | -4 | 2% | -8%
SMILES | CHX counter | NS1 inh | Pf growth 96h | Shiga toxin inh | SARS PLpro yeast | Pf growth 48h
COc1ncccc1-c1nnn(-c2ccc(C)cc2)n1 | 49* | -1% | 207% | 131* | -1% | 170%
CCc1cc(C(=O)N(CC)CC(=O)Nc2ccc(OC)cc2)sc1C | x | x | u | x | -1% | u
COC(=O)[C@]1(CC(C)C)N[C@H](c2ccc(-c3cccc(Cl)c3)cc2)[C@@H]2C(=O)N(C)C(=O)[C@@H]21 | x | x | 1.3µM* | x | -22% | 2.6µM*
COc1cc(C(=O)Nc2nc3ccc(S(C)(=O)=O)cc3s2)cc(OC)c1C | 7 | 2% | 7.4µM* | 4 | -1% | u
CCOc1ccc(OCCC(=O)OCC(=O)Nc2ccc(Cl)cn2)cc1 | x | x | 30% | x | -2% | -1%
Cc1nn(C)c(=O)n1-c1ccc(Oc2ccccc2)cc1 | 11* | -1% | 42% | -7 | 8% | 52%
CC(=O)/C(N=Nc1ccc2c(c1)OCCO2)=C(\C)O | 82* | x | i | 136* | -3% | i
COc1ccc(CCn2nnnc2C(CC(C)C)N2CCC(C(N)=O)CC2)cc1OC (stereo not given) | -1 | -2% | 12µM* | -1 | 3% | 12%
CC1=NN(c2nc3ccccc3[nH]2)C(=O)C1Cc1ccccc1 (stereo not given) | 11 | -59% | 4.1µM* | 19 | -6% | 2.6µM*
COC(=O)c1cn(CCOc2ccc(C)cc2)c2ccccc12 | 2 | -7% | u | -6 | 2% | x
O=C(O)c1ccc(N=NN2CCCCC2)cc1 | 53* | 3% | 38% | 57 | u | 0%
CC1(C)CC(N2CCCCC2)=CC(=[N+]2CCCCC2)C1 | 16 | -2% | u | 22 | 0% | u
CC1CCc2c(sc3nc(CN4CCOCC4)nc(N4CCc5ccccc5C4)c23)C1 (stereo not given) | 1 | 1% | 4.7µM* | -2 | -12% | 13µM*
COc1cc2c(cc1OC)CN(C(=O)c1ccc(OC)c(S(=O)(=O)N3CCCC3)c1)CC2 | x | x | u | x | 0% | 12µM*
COc1cc(CCC(=O)Nc2cnc3ccccc3c2)cc(OC)c1OC | 5 | -6% | -29% | -4 | -1% | u
CC(=O)Nc1cccc(C(=O)OCc2ccc([N+](=O)[O-])cc2)c1 | -3 | -3% | -13% | -5 | -2% | 2%
O=C(Cc1ccccc1)NN1C(=O)/C(=C/c2ccccc2C(=O)O)SC1=S | -1 | x | 12µM* | 20 | 2% | 37%
O=C1/C(=C\c2ccco2)SC(=S)N1c1ccccc1 | 7 | 2% | 36% | 39 | -6% | 38%
C/C(=N\NC(=O)c1ccccc1O)c1c(O)cc(C)oc1=O | 28* | -128% | u | 27 | -13% | 52%
COC(=O)CC(=O)CSc1nc2c(cc1C#N)CCC2 | 18* | x | x | 54* | 1% | 37%
COc1ccccc1CNC(=O)CN(C)CC(=O)Nc1ccccc1Br | x | x | x | x | -2% | x
